Source: PubChem BioAssay (NCATS)
Values joined by “and” are separate entries in the source; they are usually repeats but may differ in a detail not shown here. Equal values may be shown once. Inconclusive results are not listed. Active and inactive are the calls of the source. Calls come from the whole dose curve; as a rule, active = well fitted curve in the direction sought with a large enough effect; inconclusive = small, poorly fitted or top-dose-only effect, or another doubt; inactive = no such curve, though single readings can be large; an effect the other way counts as inactive or inconclusive.

Experiments:
[1] = target: Cellular tumor antigen p53 (Homo sapiens) (UniProt P04637); experiment: Primary qHTS for small molecule compounds that upregulate eGFP-tagged delta133p53alpha (in N-terminal) cells. (AID 2060322); conditions: NCI-H358 eGFP-delta133p53alpha fluorescence, 24 h; activation: hits give high values; note: nearly all actives have a fitted effect of over 75% in size; note: potency is the fitted concentration of half-maximal effect;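 for activation: series mostly up to about 56 µM; 0% = DMSO vehicle and 100% = reference activator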
Sequence of Cellular tumor antigen p53 (Homo sapiens) (P04637 whole entry, looked up): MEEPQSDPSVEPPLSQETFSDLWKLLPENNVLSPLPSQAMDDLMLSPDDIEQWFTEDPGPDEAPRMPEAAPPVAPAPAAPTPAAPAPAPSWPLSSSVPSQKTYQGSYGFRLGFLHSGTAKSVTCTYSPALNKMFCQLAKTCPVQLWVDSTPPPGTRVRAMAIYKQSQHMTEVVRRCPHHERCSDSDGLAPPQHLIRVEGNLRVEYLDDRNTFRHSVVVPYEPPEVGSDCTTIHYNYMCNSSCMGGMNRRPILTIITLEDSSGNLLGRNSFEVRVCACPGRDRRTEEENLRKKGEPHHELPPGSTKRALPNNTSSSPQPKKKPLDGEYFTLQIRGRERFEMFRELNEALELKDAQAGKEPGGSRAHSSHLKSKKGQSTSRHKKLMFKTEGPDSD
How it was run: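 NCI-H358 cells pre-induced 24 h with 10 ng/ml doxycycline to express N-terminal eGFP-delta133p53alpha, then dosed 24 h at 37C without doxycycline; fixed, Hoechst-stained, GFP intensity by laser scanning cytometry, normalized to DMSO (0%) and 57.5 uM 5-azacytidine (100%).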

[2] = qHTS for Inhibitors of the Aldehyde Dehydrogenase Family (ALDH1A2, ALDH1A3, ALDH2, ALDH3A1) (AID 2061307); note: nearly all actives have a fitted effect of over 50% in size; for Potency: test system not described further here; potency is the fitted concentration of half-maximal effect
[3] = target: Aldehyde dehydrogenase, mitochondrial (Homo sapiens) (UniProt P05091); experiment: qHTS for Inhibitors of the Aldehyde Dehydrogenase Family (ALDH2) Primary screen (AID 2061308);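 note: plate controls were vehicle for no effect and reference inhibitor for full effect; nearly all actives have a fitted effect of over 55% in size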
[4] = target: Retinaldehyde dehydrogenase 3 (Homo sapiens) (UniProt P47895); experiment: qHTS for Inhibitors of the Aldehyde Dehydrogenase Family (ALDH1A3) Primary screen (AID 2061315); note: potency is the fitted concentration of half-maximal effect
[5] = target: Retinaldehyde dehydrogenase 3 (Homo sapiens) (UniProt P47895); experiment: qHTS for Inhibitors of the Aldehyde Dehydrogenase Family (ALDH1A3) Validation screen (AID 2061312); note: % is set by controls: 0 for no effect and ±100 for the full control effect; nearly all actives have a fitted effect of over 45% in size
[6] = target: Aldehyde dehydrogenase 1A1 (Homo sapiens) (UniProt P00352); experiment: qHTS for Inhibitors of the Aldehyde Dehydrogenase Family (ALDH1A1) Confirmatory screens (AID 2061316); note: nearly all actives have a fitted effect of over 65% in size; note: potency is the fitted concentration of half-maximal effect
[7] = BET inhibitor-based combinations targeting novel dependencies in MECOM-rearranged (r) AML: SET-2 cell line (AID 2202231); conditions: SET-2 AML cells viability, CellTiter-Glo luminescence, 48 h; viability: hits give low values, concentration not given here; note: nearly all actives have a fitted effect of over 35% in size; note: potency is the fitted concentration of half-maximal effect;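 for viability: plate controls were DMSO treated cells for no effect and wells without cells for full effect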
How it was run: (§1)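 Cells were plated at 500 per well and exposed to an 11-point dose series of each drug for 48 hr. Viability was measured by CellTiter-Glo luminescence, normalized to DMSO and empty-well controls, and summarized as AUC and per-cell-line Z-AUC.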

[8] = BET inhibitor-based combinations targeting novel dependencies in MECOM-rearranged (r) AML: MV-4-11 cell line (AID 2202233);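 note: plate controls were DMSO for no effect and blank wells for full effect; nearly all actives have a fitted effect of over 45% in size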
How it was run: (§2)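 Activity is given as area under the curve and as Z-AUC, mean-centred within each cell line. It comes from 11-point dose curves normalized to DMSO and empty wells. CellTiter-Glo luminescence was read after 48 hr drug exposure of 500 cells/well.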

[9] = BET inhibitor-based combinations targeting novel dependencies in MECOM-rearranged (r) AML: HNT-34 cell line (AID 2202234); note: nearly all actives have a fitted effect of over 35% in size; note: potency is the fitted concentration of half-maximal effect
How it was run: as §2

[10] = BET inhibitor-based combinations targeting novel dependencies in MECOM-rearranged (r) AML: AML-191 cell line (AID 2202236;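 note: plate controls were vehicle wells for no effect and wells without cells for full effect; nearly all actives have a fitted effect of over 35% in size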)
How it was run: as §1

[11] = BET inhibitor-based combinations targeting novel dependencies in MECOM-rearranged (r) AML: AML-194 cell line (AID 2202237;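 note: plate controls were vehicle wells for no effect and wells without cells for full effect; nearly all actives have a fitted effect of over 40% in size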)
How it was run: as §1

[12] = target: Retinal dehydrogenase 2 (Homo sapiens) (UniProt O94788); experiment: qHTS for Inhibitors of the Aldehyde Dehydrogenase Family (ALDH1A2) Confirmation screens (AID 2061314); note: nearly all actives have a fitted effect of over 65% in size; note: potency is the fitted concentration of half-maximal effect
[13] = target: Retinaldehyde dehydrogenase 3 (Homo sapiens) (UniProt P47895); experiment: qHTS for Inhibitors of the Aldehyde Dehydrogenase Family (ALDH1A3) Confirmatory screens (AID 2061311); note: nearly all actives have a fitted effect of over 60% in size; note: potency is the fitted concentration of half-maximal effect
[14] = BET inhibitor-based combinations targeting novel dependencies in MECOM-rearranged (r) AML: OCI-AML3 cell line (AID 2202232); conditions: Potency: OCI-AML3 viability;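 note: series mostly up to about 46 µM; plate controls were DMSO vehicle wells for no effect and wells without cells for full effect; nearly all actives have a fitted effect of over 35% in size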
How it was run: as §1

[15] = BET inhibitor-based combinations targeting novel dependencies in MECOM-rearranged (r) AML: UCSD-AML1 cell line (AID 2202235);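 note: series mostly up to about 46 µM; plate controls were DMSO vehicle wells for no effect and blank wells for full effect; nearly all actives have a fitted effect of over 40% in size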
How it was run: as §2

OCC1OC(Oc2cc(O)cc(/C=C/c3ccc(OC4OC(CO)C(O)C(O)C4O)cc3O)c2)C(O)C(O)C1O (stereo not drawn)
active: Potency [2] 10 µM | Potency [4] 4.47 µM
inactive: activation [1] -9.16% | Potency [3]

Cc1nnc(C(=O)NC(C)(C)c2nc(C(=O)NCc3ccc(F)cc3)c(O)c(=O)n2C)o1
active: Potency [2] 1.59 µM
inactive: activation [1] 12.2% and -3.35% and -11.5% | Potency [3] | Potency [5] | Potency [4] | Potency [6] | viability [7] 118% | Potency [8] | Potency [9] | Potency [10] | Potency [11]

COC(=O)C1=COC(OC2OC(CO)C(O)C(O)C2O)C2C(COC(=O)/C=C/c3ccc(O)c(O)c3)C(O)C(O)C12 (stereo not drawn)
inactive: activation [1] -6.25% | Potency [2] | Potency [3] | Potency [12] | Potency [6]

COc1cccc(CNC(=O)Nc2nc(-c3ccncc3)cs2)c1
inactive: activation [1] -8.04% | Potency [3] | Potency [4]
active: Potency [2] 2.01 µM | Potency [12] 5.65 µM

O=C(c1c(F)ccc(NS(=O)(=O)N2CC[C@@H](F)C2)c1F)c1c[nH]c2ncc(-c3cnc(C4CC4)nc3)cc12
inactive: activation [1] 17% | Potency [3] | Potency [12] | Potency [4]
active: Potency [2] 22.4 µM | Potency [7] 16.6 µM | Potency [9] 5.9 µM

Cc1cc(Nc2ccc(NC(=O)c3ccc(Nc4ccnc5ccccc45)cc3)cc2)nc(N)n1
active: Potency [1] 10.9 µM
inactive: Potency [2] | Potency [3] | Potency [5] | Potency [4]

COC(=O)C1=CO[C@@H](O[C@@H]2O[C@H](CO)[C@@H](O)[C@H](O)[C@H]2O)[C@@H]2[C@@H](C)[C@@H](O)C[C@H]12
inactive: activation [1] -11.5% | Potency [3]

CC(C)c1ccc2c(c1)CCC1[C@](C)(C(=O)O)CCC[C@]21C (stereo partly drawn)
inactive: activation [1] 9.82% | Potency [2] | Potency [13] | Potency [4] | Potency [6]

C=C[C@H]1[C@H](O[C@@H]2O[C@H](CO)[C@@H](O)[C@H](OC(=O)/C=C/c3ccc(O)c(OC)c3)[C@H]2O)OC=C2C(=O)OCC[C@]21O
inactive: activation [1] -1.53% | Potency [3]

CO[C@]1(NC(=O)CSC(F)F)C(=O)N2C(C(=O)O)=C(CSc3nnnn3CCO)CO[C@H]21
active: Potency [6] 14.2 µM
inactive: activation [1] -7.53% | Potency [2] | Potency [13] | Potency [12] | Potency [4]

COc1c(C(C)C)c(O)c(O)c2c1C(OC)[C@H]1OC(=O)[C@@]23CCCC(C)(C)[C@H]13 (stereo partly drawn)
active: Potency [13] 6.97 µM | Potency [12] 15.6 µM | Potency [4] 2.82 µM
inactive: activation [1] -1.79% | Potency [2]

CC(CCc1ccc(O)cc1)O[C@@H]1O[C@H](CO[C@@H]2OC(CO)[C@H](O)[C@H]2O)[C@@H](O)[C@H](O)[C@H]1O (stereo partly drawn)
inactive: activation [1] -13.7% | Potency [3]

O=C(NNc1ccccc1)c1ccncc1
inactive: activation [1] -8.33% | Potency [2] | Potency [12] | Potency [6] | Potency [14] | Potency [8] | Potency [9] | Potency [15] | Potency [10] | Potency [11]

CC(NCc1ccc(OCc2cccc(F)c2)cc1)C(N)=O (stereo not drawn)
inactive: activation [1] -7.16% | Potency [3]

COC(=O)C1=CO[C@@H](O[C@@H]2O[C@H](CO)[C@@H](O)[C@H](O)[C@H]2O)[C@@H]2C(CO)=CC[C@H]12
inactive: activation [1] 0% | Potency [3]

Cn1c(N2CCCCS2(=O)=O)nc(C(=O)NCc2ccc(F)cc2)c(O)c1=O
inactive: activation [1] 0.955% | Potency [4] | Potency [6]
active: Potency [2] 12.7 µM

COc1cc2c(cc1O)C1(Cc3ccc4c(c3C1O)OCO4)[N+](C)([O-])CC2 (stereo not drawn)
inactive: activation [1] -8.04% | Potency [3]

C[C@@H]1O[C@@H](O[C@H]2[C@H](O)[C@@H](O)[C@H](OC(=O)[C@]34CCC(C)(C)C[C@H]3C3=CCC5[C@@]6(C)CC[C@H](O[C@@H]7O[C@H](C(=O)O)[C@@H](O)[C@H](O)[C@H]7O)C(C)(C)C6CC[C@@]5(C)[C@]3(C)CC4)O[C@@H]2CO)[C@H](O)[C@H](O)[C@H]1O (stereo partly drawn)
inactive: activation [1] -9.16% | Potency [3]

COC(=O)C[C@H]1[C@]2(C)C3=C(C)[C@H](c4ccoc4)C[C@H]3O[C@@H]2[C@H](OC(C)=O)C2[C@](C)(C(=O)OC)C=CC(=O)[C@@]21C (stereo partly drawn)
inactive: activation [1] 11.6% | Potency [3]
